Compound activity: PubChem, National Center for Advancing Translational Sciences (NCATS)
TDP1 cell noCPT – qHTS for Inhibitors of human tyrosyl-DNA phosphodiesterase 1 (TDP1): qHTS in cells in absence of CPT. DT40 Tdp1-/- hTDP1 cells, no CPT, ATP luminescence, 48 h. Potency, µM (titrated, usually from 46.2 µM), without a hit: at the highest dose activity change, negative = growth inhibition, most hits filed as inhibitors. 420,000 compounds, 15% hits; further: potency means the concentration at half of the fitted maximal effect; nearly all actives have a fitted effect of over 55% in size
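Compound effects on proliferation are scored in DT40 Tdp1-/-;hTDP1 cells in the absence of CPT. ATP levels (CellTiter-Glo luminescence) are recorded after a ≥48 hr, 37 °C incubation.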
RORgamma inh – ROR gamma (mouse) transcription inhibition. AID 2551. 310,000 compounds, 5.4% hits. Drosophila S2 Gal4-RORgamma UAS-luciferase reporter, 20 h. P51450. Potency, µM (top dose mostly 53.6 µM), inactives show at the top dose activity change, negative = inhibition, usual class: inhibitors; further: potency means the concentration at half of the fitted maximal effect; nearly all actives have a fitted effect of over 60% in size
Target sequence (P51450 whole entry, looked up, the tested form may be a part): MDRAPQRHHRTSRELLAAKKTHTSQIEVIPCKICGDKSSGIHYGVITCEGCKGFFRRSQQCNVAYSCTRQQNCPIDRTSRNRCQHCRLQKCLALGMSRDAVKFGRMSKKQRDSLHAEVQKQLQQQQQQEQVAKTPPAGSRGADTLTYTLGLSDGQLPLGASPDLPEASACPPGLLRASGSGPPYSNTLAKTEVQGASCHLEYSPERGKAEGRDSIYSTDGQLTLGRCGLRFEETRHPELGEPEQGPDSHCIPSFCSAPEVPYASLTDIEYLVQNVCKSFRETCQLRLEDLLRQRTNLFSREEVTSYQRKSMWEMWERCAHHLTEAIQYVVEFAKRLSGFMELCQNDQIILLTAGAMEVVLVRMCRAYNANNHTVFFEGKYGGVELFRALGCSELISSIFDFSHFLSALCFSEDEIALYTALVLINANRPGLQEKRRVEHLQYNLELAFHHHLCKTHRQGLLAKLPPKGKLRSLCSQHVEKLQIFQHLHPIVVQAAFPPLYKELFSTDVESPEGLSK
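Using a luciferase readout, inhibitors were identified by reduced reporter activity in Drosophila cells coexpressing a copper-inducible Gal4–ROR gamma fusion and UAS-driven Photinus luciferase, incubated 20 hr after 700 uM copper sulfate.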
ELG1 repair inh – ELG1-dependent DNA repair inhibition; HEK293T ELG1-luciferase reporter, luminescence, 16 h; DNA damage induced by 5-fluorouridine; AID 504467; 330,000 compounds, 2.3% hits; Potency, µM (titrated, usually from 46.1 µM), for the others: at the highest dose activity change, negative = inhibition, hits mostly inhibitors; further: potency means the concentration at half of the fitted maximal effect; nearly all actives have a fitted effect of over 55% in size
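In this reporter screen, reduction of luminescence relative to DMSO vehicle indicated activity. Compounds and 5-fluorouridine were added together to 2,000 cells per well, incubated for 16 hr at 37 °C, then developed with ONE-Glo.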
IL-1B inflam inh – inhibitors of inflammasome signaling (IL-1 beta secretion). THP-1 LPS/ATP IL-1B secretion, AlphaLISA, 16 h; hits give low values. activity change, % at 57.5 µM. 360,000 compounds, 4.7% hits. AID 743279; in the data active means activity change below about -50%; inconclusive means mostly about -30% to -49%
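Secreted IL-1B measured by AlphaLISA bead assay after 16 h compound exposure of THP-1 cells; compounds (final up to 57.5 uM) added 1 h before LPS (250 ng/mL) and ATP (1.25 mM) stimulation; lower signal means less secretion.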
VP16 counter – Gal4-VP16 reporter inhibition counter-screen | 310,000 compounds, 3.5% hits | Potency, µM (top dose mostly 53.6 µM), inactives show top-dose activity, negative = inhibition, hits mostly inhibitors | Drosophila S2 Gal4-VP16 UAS-luciferase, luminescence, 20 h | AID 2546;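 further: Gal4-VP16 expression switched on by copper sulfate through the metallothionein promoter; potency means the concentration at half of the fitted maximal effect; nearly all actives have a fitted effect of over 50% in size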
TDP1 cell CPT – growth inhibition of DT40 Tdp1-/-;hTDP1 cells with camptothecin (screen for TDP1 inhibitors); AID 686979; 420,000 compounds, 12% hits; Potency, µM (doses to about 46.2 µM), without a hit: at the highest dose activity change, negative = growth inhibition, actives largely listed as inhibitors; chicken DT40 Tdp1-/-;hTDP1 cells + 20 nM CPT, ATP luminescence, 48 h; further: potency means the concentration at half of the fitted maximal effect; nearly all actives have a fitted effect of over 55% in size
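Cell growth measured by CellTiter-Glo luminescence after a minimum 48 h, 37 C compound exposure with 20 nM CPT in Tdp1-knockout DT40 cells stably expressing hTDP1, seeded 400/well; qHTS titration format.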
Active calls of the source: *; ? = inconclusive; . = no result given; [ ] = remark or other dose. An excerpt weighted towards active compounds, which were near 21% of everything screened. Unless noted, the call rests on the fitted dose curve; in most records, active means well fitted curve in the direction sought with a large enough effect; inconclusive means small, poorly fitted or top-dose-only effect, or another doubt; inactive means no such curve, though single readings can be large; an effect the other way counts as inactive or inconclusive. On the % scale 0 is the no-effect control and ±100 the full control effect.

SMILES | TDP1 cell noCPT | RORgamma inh | ELG1 repair inh | IL-1B inflam inh | VP16 counter | TDP1 cell CPT
Cc1cc(C)cc(C(=O)N(c2ccccn2)C(C)c2ccco2)c1 (centres undefined) | 14.6µM* | 12.8% | -15.2% | 12.3 | -2.7% | ?
N#Cc1cccc(NC(=O)c2cc(C3CCCCN3C(=O)c3ccccn3)on2)c1 (centres undefined) | ? | . | . | 26.5 | . | 23.1µM*
O=c1[nH]nc(-c2ccc(F)cc2)cc1-c1ccccc1 | -29.3% | 26.5% | 0.4% | -72.2* | -13.3% | ?
COc1ccc(NC(=O)N2CC3(CCN(C(=O)c4csnn4)CC3)C2)cc1 | -3.8% | -2.6% | . | . | -4.4% | 4.3%
c1ccc(Nc2nc(-c3ccc4c(c3)OCO4)nc3ccccc23)cc1 | ? | 23.8% | . | . | 4.1% | ?
CCN(CC)c1ccc(/C=N/NC(=O)c2ccco2)c(O)c1 | 2.59µM* | 0.794µM* | ? | 343.6 | 3.16µM* | 5.17µM*
COc1cc(/C=C/C(=O)OCC(=O)NC(=O)NC(C)C)cc(S(=O)(=O)N2CCc3ccccc32)c1OC | 20.6µM* | -13.4% | ? | ? | 2.6% | ?
CCCNC(=O)c1ccc2c(c1)N(Cc1cccc(C)c1)C(=O)c1ccccc1S2 | -12.0% | . | . | . | . | -13.8%
CN(CCc1ccc(Cl)c(Cl)c1)C[C@@H](O)COc1ccc(NS(C)(=O)=O)cc1 | 23.7µM* | -12.6% | . | . | 2.5% | ?
Cc1ccc(-n2c(-c3cccnc3)n[nH]c2=S)c(C)c1 | 9.4% | ? | 0.4% | -1.3 | ? | -1.3%
O=C(O)CSc1nnc(-c2cccs2)n1-c1ccc(Cl)cc1 | 29.1µM* | -17.5% | 7.3% | -7.3 | 0.2% | ?
CCC(C)C(NC(=O)C1CCC(C)CC1)C(=O)Nc1ccc(OC)cc1OC (centres undefined) | -16.8% | 0.1% | 0.0% | 0.0 | 6.5%[10 µM] | ?
Cc1ccc(N=Nc2ccc(O)c(/C=N\NC(=O)c3ccc(N)cc3)c2)cc1C | 13µM* | 3.16µM* | -2.2% | 86.5 | 2.24µM* | 10.3µM*
COc1ccccc1CN1CCC2(CC1)CCN(C(=O)c1ccncc1)CC2 | 0.2% | -31.0% | . | . | 6.4% | 14.2%
COc1ccc(-c2cc(C(=O)N/N=C(\C)c3cccnc3)c3cc(C)ccc3n2)cc1OC | 1.16µM* | -11.3% | -3.2% | -22.5 | -1.2% | 8.2µM*
O=C(NCC1CCCO1)c1cc2ccccc2[nH]1 (centres undefined) | ? | 18.4%[10 µM] | ? | 9.7 | 13.9% | -21.7%
COC(=O)Cc1[nH]nc2c1C(c1ccc(O)c(OC)c1)C(C#N)=C(N)O2 (centres undefined) | 22.7% | 15.8% | 1.1% | -19.0 | 7.7% | -13.2%
O=S(=O)(N[C@H](CO)Cc1ccccc1)c1ccc(Br)cc1F | -23.7% | . | ? | 5.4 | . | 2.9%
COc1ccc(CNC(=O)Cc2c(C)c3c(cc(C)c4c(C)coc43)oc2=O)cc1 | -5.2% | . | . | . | . | -3.0%
COc1ccc([C@H]2CC(=O)C=C(c3cc(F)ccc3F)C2)cc1OC | -51.8% | . | ? | -25.3 | . | ?
CC1CCc2sc(C(=O)NN)cc2C1 (centres undefined) | -1.6% | 25.7% | ? | -11.6 | -8.7% | 2.3%
COc1ccc(NCc2ccccc2-c2nnc(-c3ccccc3)o2)cc1Cl | -15.8% | . | . | . | . | -16.1%
CC(=O)c1ccc(S(=O)(=O)N2CCN(CC(=O)NC(=O)NC3CCCCC3)CC2)cc1 | ? | . | -12.1% | -8.6 | . | -23.9%
CN(CC(=O)Nc1cccc(F)c1)C(=O)c1cccc(S(=O)(=O)N2CCN(Cc3ccccc3)CC2)c1 | 8.2µM* | . | . | 8.6 | . | 8.2µM*
CCN(CC(=O)Nc1c(F)cccc1F)C(=O)c1n[nH]c2ccccc12 | 11.9% | ? | -7.5% | 24.5 | 1.3% | 18.8%
SMILES | TDP1 cell noCPT | RORgamma inh | ELG1 repair inh | IL-1B inflam inh | VP16 counter | TDP1 cell CPT
Cc1cccc(CN2C(=O)c3ccccc3S(=O)(=O)c3ccc(C(=O)N(C)Cc4ccccc4)cc32)c1 | ? | . | . | . | . | 16.4µM*
CC1CCN(S(=O)(=O)c2ccc3c(c2)N(C)C(=O)CC(=O)N3C)CC1 | ? | -25.5% | 0.9% | 3.3 | -0.9% | ?
CC(=O)Cn1ncc(Br)c(Br)c1=O | 5.17µM* | 11.2µM* | ? | -95.5* | 0.4%[10 µM] | 5.8µM*
CC(=O)c1sc(NC(=O)C2CCN(C(=O)c3ccc(F)cc3)CC2)nc1-c1ccccc1 | ? | . | ? | 0.0 | . | ?
CCc1ccc(Nc2n[n+](-c3ccccc3)c(-c3ccc(OC)c(Br)c3)s2)cc1 | ? | 26.6% | -2.9% | ? | 0.7% | 16.4µM*
CCOC(=O)Cc1csc(NC(=O)c2c(C)noc2C)n1 | 0.2% | . | . | 64.5 | . | -0.1%
CCc1ccc(Nc2n[n+](-c3ccccc3)c(-c3ccc(C(=O)O)cc3)s2)cc1 | -18.1% | 12.9% | -9.4% | 0.0 | 13.2% | -29.0%
O=C(C1CCCN(c2ncnc3c2nc2n3CCCCC2)C1)N1CCCCC1 (centres undefined) | ? | -11.5% | -2.1% | 35.4 | -9.2% | ?
COc1cc2c(cc1NC(=O)c1cc(-c3ccccn3)nc3ccccc13)oc1ccccc12 | 20.6µM* | -0.6% | -17.2% | 13.0 | -12.8% | 20.6µM*
CCCNC(=O)OC[C@@H]1O[C@H](CCO/N=C(\C)CCC(=O)OC[C@@H]2O[C@H](C#Cc3ccccc3)C=C[C@@H]2Oc2ccc(C)cc2)C=C[C@@H]1Oc1ccc(OC)cc1 | . | -3.1%[10 µM] | . | . | -5.1%[10 µM] | .
COCCCNC(=O)c1csc([C@H]2C[C@H](O)[C@@H](CO)O2)n1 | 5.0% | . | . | 3.4 | . | 0.2%
COc1ccc(CNC(=O)C[C@H]2C(=O)N(C3CCCCC3)C[C@@H]2Cc2ccccc2)cc1 | -25.0% | -26.9% | -5.4% | 9.6 | 10.4% | ?
Cc1ccc(S(=O)(=O)Nc2ccc3c(c2)n(C)c(=O)n3C)cc1 | ? | 35.4% | ? | -3.0 | ? | 10.3µM*
O=C1C=C(c2ccccc2)C(c2ccccc2)C1O (centres undefined) | -19.0% | . | . | 7.5 | . | -16.7%
CC(=O)Nc1ccc(N=c2cc([N+](=O)[O-])cc(Cl)n2O)cc1 | 14.6µM* | ? | -2.4% | -53.2* | ? | ?
CC(C)c1ccc(/C=C/C(=O)Nc2ccc(CN3CCOCC3)cc2)cc1 | 13µM* | ? | 9.2µM* | -93.8* | ? | 8.2µM*
Nc1nc2ccccc2n1S(=O)(=O)c1ccccc1 | ? | . | . | 13.5 | . | ?
Cc1cc(=O)oc2cc(OCC(=O)N3c4ccccc4CC3C)ccc12 (centres undefined) | 2.31µM* | ? | ? | 42.3 | -16.6% | 4.11µM*
CC1(c2ccc(OCC#N)cc2)C=C(c2ccc(OCC#N)cc2)n2nc(C(F)(F)F)nc2N1 (centres undefined) | ? | ? | ? | -85.9* | -10.8% | ?
Cc1cc(C)n(-c2ccc(Cl)c(C(=O)Nc3cc(C(F)(F)F)ccc3Cl)n2)n1 | ? | -19.5% | 1.8% | 13.7 | ? | ?
CCOc1ccc(-c2nc(CSCC(=O)N3CCN(c4cccc(OC)c4)CC3)c(C)o2)cc1 | ? | 11.2µM* | ? | 9.8 | 11.2µM* | 23.1µM*
COc1ccc(CCN(C)C(=S)Nc2cccc(C)c2)cc1OC | -26.2% | ? | -5.8% | -5.8 | 1.2% | -7.2%
CCC(=O)NC(c1ccc(C)cc1)c1cc([N+](=O)[O-])c2cccnc2c1O (centres undefined) | 20.6µM* | 2.51µM* | -18.1% | 41.8 | 2.82µM* | ?
COCOc1cccc(CN2CCC(C)(Oc3ccc(C(C)=O)cc3)C2)c1 (centres undefined) | ? | . | . | -8.4 | . | ?
